# According to PubChem BioAssay (NCATS):
# Inconclusive results are not listed. Entries that show only a call come without a potency. The source made the active and inactive calls. Calls follow the shape of the full dose curve.
# Tests used:
# [1] = Primary qHTS for Huh7 cytotoxicity: counterscreen for inhibitors of MERS-S pseudotyped particle cell entry (AID 1479147); settings: cell viability read-out; series mostly up to 57.1 µM
# [2] = Primary qHTS for inhibitors of MERS-S pseudo-typed particle cell entry (AID 1479149); settings: MERS-S pseudotyped particle entry, luciferase; series mostly up to 57.1 µM; also: nearly all actives have a fitted effect of over 60% in size
# [3] = Primary qHTS for Vero E6 cytotoxicity: counterscreen for inhibitors of SARS-S pseudo-typed particle cell entry (AID 1479150); settings: cell viability; series mostly up to 57.1 µM
# [4] = Confirmatory qHTS for VERO E6 Cytotoxicity Assay: Counterscreen for SARS-CoV-2 CPE Assay (AID 1508605); settings: cell viability luminescence; series mostly up to 20 µM; also: nearly all actives have a fitted effect of over 60% in size
# [5] = Confirmatory qHTS for activators (rescue) of SARS-CoV-2 Cytopathic Effect (CPE) (AID 1508606); settings: Vero E6 SARS-CoV-2 CPE rescue, viability luminescence; series mostly up to 20 µM; also: potency is read from the fitted curve at half-maximal effect; nearly all actives have a fitted effect of over 70% in size
structure (smiles),measurement,setting,value
O=C(NC1CCN(CCc2c[nH]c3ccccc23)CC1)c1ccccc1,Potency,[1],inactive
same,Potency,[2],inactive
same,Potency,[3],inactive
CCOc1ccccc1C(N)=O,Potency,[1],inactive
same,Potency,[2],inactive
same,Potency,[3],inactive
CC(=O)c1ccc2c(c1)N(CCCN(C)C)c1ccccc1S2,Potency,[1],inactive
same,Potency,[3],inactive
Cc1ccc(Cl)c(OCC(O)CNC(C)(C)C)c1 (centres undefined),Potency,[1],inactive
same,Potency,[3],inactive
CCN(CC)CCOC(=O)C1(c2ccccc2)CCCC1,Potency,[1],inactive
same,Potency,[3],inactive
O=C(c1ccc(F)cc1)C1CCN(CCn2c(=O)[nH]c3ccccc3c2=O)CC1,Potency,[1],inactive
same,Potency,[3],inactive
O=C(Nc1ccccc1)OCC(CN1CCCCC1)OC(=O)Nc1ccccc1 (centres undefined),Potency,[1],inactive
same,Potency,[3],inactive
COc1cc(N)c(Cl)cc1C(=O)NC1CCN(Cc2ccccc2)CC1,Potency,[1],inactive
same,Potency,[3],inactive
CC(=O)O[C@]1(C(C)=O)CC[C@H]2[C@@H]3C=C(Cl)C4=CC(=O)CC[C@]4(C)[C@H]3CC[C@@]21C,Potency,[1],inactive
same,Potency,[3],inactive
COC(=O)C1=C(C)NC(C)=C(C(=O)OC(C)(C)CN(C)CCC(c2ccccc2)c2ccccc2)C1c1cccc([N+](=O)[O-])c1 (centres undefined),Potency,[1],inactive
same,Potency,[3],inactive
CN(C)CCCN1c2ccccc2Sc2ccccc21,Potency,[1],inactive
same,Potency,[3],inactive
same,Potency,[4],inactive
CN1CCCCC1CCN1c2ccccc2Sc2ccc(S(C)=O)cc21 (centres undefined),Potency,[1],inactive
same,Potency,[3],inactive
same,Potency,[4],inactive
CCCCCC(=O)O[C@]1(C(C)=O)CC[C@H]2[C@@H]3CCC4=CC(=O)CC[C@]4(C)[C@H]3CC[C@@]21C,Potency,[1],inactive
same,Potency,[3],inactive
CCCCc1cc2ccccc2c(OCCN(C)C)n1,Potency,[1],inactive
same,Potency,[3],inactive
CC1CCCCN1CCCOC(=O)c1ccc(OC2CCCCC2)cc1 (centres undefined),Potency,[1],inactive
same,Potency,[3],inactive
same,Potency,[4],inactive
same,Potency,[5],8.91 µM (active)
CC(C)(C)c1ccc(C(=O)CCCN2CCC(OC(c3ccccc3)c3ccccc3)CC2)cc1,Potency,[1],inactive
same,Potency,[3],inactive
C[C@@H](CN(C)C)CN1c2ccccc2Sc2ccccc21,Potency,[1],inactive
same,Potency,[3],inactive
same,Potency,[4],inactive
Clc1ccc(C(Cn2ccnc2)OCc2c(Cl)cccc2Cl)c(Cl)c1 (centres undefined),Potency,[1],inactive
same,Potency,[3],inactive
C=C1C[C@H]2[C@@H]3C=C(C)C4=CC(=O)CC[C@]4(C)[C@H]3CC[C@]2(C)[C@@]1(OC(C)=O)C(C)=O,Potency,[1],inactive
same,Potency,[3],inactive
CCCCN(CCCC)CC(O)c1cc(Cl)cc2c1-c1ccc(Cl)cc1/C2=C/c1ccc(Cl)cc1 (centres undefined),Potency,[1],inactive
same,Potency,[3],inactive
CO[C@@H]1[C@@H](O[C@@H]2O[C@H](C)[C@@H](O[C@H]3C[C@@](C)(O)[C@@H](O)[C@H](C)O3)[C@H](N(C)C)[C@H]2O)[C@@H](CC=O)C[C@@H](C)[C@@H](O[C@@H]2CC[C@H](N(C)C)[C@@H](C)O2)/C=C/C=C/C[C@@H](C)OC(=O)C[C@H]1OC(C)=O,Potency,[1],inactive
same,Potency,[3],inactive
same,Potency,[4],inactive
Clc1ccc2c(c1)CCc1cccnc1C2=C1CCNCC1,Potency,[1],inactive
same,Potency,[3],inactive
same,Potency,[4],inactive
COc1ccc2c(c1)c(CC(=O)O)c(C)n2C(=O)c1ccc(Cl)cc1,Potency,[1],inactive
same,Potency,[3],inactive
COc1ccc2c(c1)C(=O)N(CCc1ccc(S(=O)(=O)NC(=O)NC3CCCCC3)cc1)C(=O)C2(C)C,Potency,[1],inactive
same,Potency,[3],inactive
CCN(CC)CCOCCOC(=O)C1(c2ccccc2)CCCC1,Potency,[1],inactive
same,Potency,[3],inactive
NS(=O)(=O)c1cc2c(cc1Cl)NCNS2(=O)=O,Potency,[1],inactive
same,Potency,[3],inactive
CN1CC(=O)N2[C@H](c3ccc4c(c3)OCO4)c3[nH]c4ccccc4c3C[C@@H]2C1=O,Potency,[1],inactive
same,Potency,[3],inactive
CC/C(=C(/CC)c1ccc(O)cc1)c1ccc(O)cc1,Potency,[1],inactive
same,Potency,[3],inactive
OC(CCCN1CCCCC1)(c1ccccc1)c1ccccc1,Potency,[1],inactive
same,Potency,[3],inactive
Clc1ccc(C(Cn2ccnc2)OCc2ccsc2Cl)c(Cl)c1 (centres undefined),Potency,[1],inactive
same,Potency,[3],inactive
N#C/C(=C1/SC[C@@H](c2ccc(Cl)cc2Cl)S1)n1ccnc1,Potency,[1],inactive
same,Potency,[3],inactive
O[C@@H](COc1cccc2ncccc12)CN1CCN(C2c3ccccc3[C@@H]3[C@H](c4ccccc42)C3(F)F)CC1 (some centres undefined),Potency,[1],inactive
same,Potency,[3],inactive
CC(C)C[C@@H]1[C@H](c2ccccc2)OC(=O)N1CCCN1CCCCCC1,Potency,[1],inactive
same,Potency,[3],inactive
COCCOC(=O)C1=C(C)NC(C)=C(C(=O)OC/C=C/c2ccccc2)C1c1cccc([N+](=O)[O-])c1 (centres undefined),Potency,[1],inactive
same,Potency,[3],inactive
c1ccc(CNCCNCc2ccccc2)cc1,Potency,[1],inactive
same,Potency,[3],inactive
CN1[C@@H]2CC[C@H]1CC(OC(=O)c1c[nH]c3ccccc13)C2 (some centres undefined),Potency,[1],inactive
same,Potency,[3],inactive
COc1cccc(CCc2ccccc2OCC(CN(C)C)OC(=O)CCC(=O)O)c1 (centres undefined),Potency,[1],inactive
same,Potency,[3],inactive
same,Potency,[4],inactive
